Assay results reported in PubChem BioAssay AID1159580 (chemical genetic matrix, 2015).
Screen size: about 5,500 compounds; about 2,000 (36%) were called active. About 18% were inconclusive and are not listed. The list shows a part of the results. Unmarked numbers belong to inactive results. No stated cut-off is given here; in the data, active means normalized growth mostly below about 0.91 (no sharp cut-off); inconclusive means no clear call, values can overlap the other calls; inactive means mostly above about 0.92.

Test: chemical genetic growth profiling, strain panel (AID 1159580);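 further: tested at 20 µM; growth read once vehicle control cultures reached saturation at 30 °C; 1 = growth at the plate median or of vehicle wells; lower values mean less growth of the strain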
Conditions: growth OD

## Cc1cc(O)cc(C)c1Cl
S. cerevisiae deletion strains, locus YKL009W, strain mrt4, hits give low values
  normalized growth: 0.931
S. cerevisiae deletion strains, locus YKL068W, hits give low values
  normalized growth: 1
S. cerevisiae deletion strains, locus YKL085W, strain MDH1 (second series), hits give low values
  normalized growth: 0.971
S. cerevisiae deletion strains, locus YKL085W, strain MDH1, hits give low values
  normalized growth: 0.971
S. cerevisiae deletion strains, locus YKL160W, strain elf1, hits give low values
  normalized growth: 0.915
S. cerevisiae deletion strains, locus YKL190W, strain CNB1, hits give low values
  normalized growth: 1
S. cerevisiae deletion strains, locus YKR001C, strain vps1, hits give low values
  normalized growth: 0.846 (active)
S. cerevisiae deletion strains, locus YKR026C, strain gcn3, hits give low values
  normalized growth: 0.952
S. cerevisiae deletion strains, locus YKR091W, strain srl3, hits give low values
  normalized growth: 0.958
S. cerevisiae deletion strains, locus YLL001W, strain dnm1, hits give low values
  normalized growth: 0.875 (active)
S. cerevisiae deletion strains, locus YLL026W, hits give low values
  normalized growth: 0.915 (active)
S. cerevisiae deletion strains, locus YLL041C, strain sdh2, hits give low values
  normalized growth: 0.957
S. cerevisiae deletion strains, locus YLR027C, strain aat2, hits give low values
  normalized growth: 0.941
S. cerevisiae deletion strains, locus YLR039C, strain RIC1, hits give low values
  normalized growth: 0.765
S. cerevisiae deletion strains, locus YLR058C, strain SHM2, hits give low values
  normalized growth: 1
S. cerevisiae deletion strains, locus YLR102C, strain apc9, hits give low values
  normalized growth: 1
S. cerevisiae deletion strains, locus YLR113W, strain HOG1, hits give low values
  normalized growth: 0.944
S. cerevisiae deletion strains, locus YLR221C, strain rsa3, hits give low values
  normalized growth: 0.856 (active)
S. cerevisiae deletion strains, locus YLR258W, strain gsy2, hits give low values
  normalized growth: 0.924
S. cerevisiae deletion strains, locus YLR262C, strain YPT6 (second series), hits give low values
  normalized growth: 0.403 (active)
S. cerevisiae deletion strains, locus YLR262C, strain YPT6, hits give low values
  normalized growth: 0.736
S. cerevisiae deletion strains, locus YLR268W, strain sec22, hits give low values
  normalized growth: 1.01
S. cerevisiae deletion strains, locus YLR320W, strain mms22, hits give low values
  normalized growth: 0.815 (active)
S. cerevisiae deletion strains, locus YLR330W, strain CHS5, hits give low values
  normalized growth: 0.994
S. cerevisiae deletion strains, locus YLR342W, strain FKS1 (second series), hits give low values
  normalized growth: 0.982
S. cerevisiae deletion strains, locus YLR342W, strain FKS1, hits give low values
  normalized growth: 0.935
S. cerevisiae deletion strains, locus YLR357W, strain rsc2, hits give low values
  normalized growth: 1.1
S. cerevisiae deletion strains, locus YLR370C, strain arc18, hits give low values
  normalized growth: 0.902 (active)
S. cerevisiae deletion strains, locus YLR371W, strain rom2, hits give low values
  normalized growth: 0.997
S. cerevisiae deletion strains, locus YLR384C, strain iki3, hits give low values
  normalized growth: 0.992
S. cerevisiae deletion strains, locus YLR418C, strain cdc73, hits give low values
  normalized growth: 1
S. cerevisiae deletion strains, locus YML016C, strain PPZ1, hits give low values
  normalized growth: 0.992
S. cerevisiae deletion strains, locus YML032C, strain rad52, hits give low values
  normalized growth: 0.957
S. cerevisiae deletion strains, locus YML120C, strain ndi1, hits give low values
  normalized growth: 0.917
S. cerevisiae deletion strains, locus YML124C, strain tub3, hits give low values
  normalized growth: 0.996
S. cerevisiae deletion strains, locus YMR058W, strain fet3, hits give low values
  normalized growth: 0.871 (active)
S. cerevisiae deletion strains, locus YMR078C, strain ctf18, hits give low values
  normalized growth: 0.994
S. cerevisiae deletion strains, locus YMR125W, strain sto1, hits give low values
  normalized growth: 1.04
S. cerevisiae deletion strains, locus YMR129W, hits give low values
  normalized growth: 0.966
S. cerevisiae deletion strains, locus YMR205C, strain PFK2, hits give low values
  normalized growth: 0.898
S. cerevisiae deletion strains, locus YMR223W, strain ubp8, hits give low values
  normalized growth: 1.02
S. cerevisiae deletion strains, locus YMR231W, strain pep5, hits give low values
  normalized growth: 0.754 (active)
S. cerevisiae deletion strains, locus YMR307W, strain GAS1, hits give low values
  normalized growth: 0.904
S. cerevisiae deletion strains, locus YNL067W, strain RPL9B, hits give low values
  normalized growth: 0.972
S. cerevisiae deletion strains, locus YNL071W, strain lat1, hits give low values
  normalized growth: 0.821 (active)
S. cerevisiae deletion strains, locus YNL153C, strain GIM3, hits give low values
  normalized growth: 1.02
S. cerevisiae deletion strains, locus YNL183C, strain NPR1, hits give low values
  normalized growth: 0.88
S. cerevisiae deletion strains, locus YNL209W, strain ssb2, hits give low values
  normalized growth: 0.929
S. cerevisiae deletion strains, locus YNL233W, strain BNI4, hits give low values
  normalized growth: 0.992
S. cerevisiae deletion strains, locus YNL248C, strain rpa49, hits give low values
  normalized growth: 0.835 (active)
S. cerevisiae deletion strains, locus YNL250W, strain rad50, hits give low values
  normalized growth: 0.992
S. cerevisiae deletion strains, locus YNL271C, strain bni1, hits give low values
  normalized growth: 1
S. cerevisiae deletion strains, locus YNL298W, strain CLA4, hits give low values
  normalized growth: 0.913
S. cerevisiae deletion strains, locus YNL307C, strain MCK1, hits give low values
  normalized growth: 0.995
S. cerevisiae deletion strains, locus YNL322C, strain KRE1 (second series), hits give low values
  normalized growth: 0.961
S. cerevisiae deletion strains, locus YNR049C, strain mso1, hits give low values
  normalized growth: 0.97
S. cerevisiae deletion strains, locus YNR052C, strain pop2, hits give low values
  normalized growth: 1.01
S. cerevisiae deletion strains, locus YOL006C, strain TOP1, hits give low values
  normalized growth: 0.979
S. cerevisiae deletion strains, locus YOL012C, strain htz1
  normalized growth: 1.64
S. cerevisiae deletion strains, locus YOL147C, strain pex11, hits give low values
  normalized growth: 0.997
S. cerevisiae deletion strains, locus YOR001W, strain rrp6, hits give low values
  normalized growth: 0.892
S. cerevisiae deletion strains, locus YOR061W, strain CKA2, hits give low values
  normalized growth: 0.993
S. cerevisiae deletion strains, locus YOR069W, strain VPS5, hits give low values
  normalized growth: 1
S. cerevisiae deletion strains, locus YOR070C, strain gyp1, hits give low values
  normalized growth: 0.906 (active)
S. cerevisiae deletion strains, locus YOR080W, strain dia2, hits give low values
  normalized growth: 1.02
S. cerevisiae deletion strains, locus YOR083W, strain WHI5, hits give low values
  normalized growth: 0.899
S. cerevisiae deletion strains, locus YOR106W, strain vam3, hits give low values
  normalized growth: 0.817 (active)
S. cerevisiae deletion strains, locus YOR136W, strain idh2, hits give low values
  normalized growth: 0.998
S. cerevisiae deletion strains, locus YOR144C, strain elg1, hits give low values
  normalized growth: 1
S. cerevisiae deletion strains, locus YOR184W, strain ser1, hits give low values
  normalized growth: 0.958
S. cerevisiae deletion strains, locus YOR231W, strain MKK1, hits give low values
  normalized growth: 0.946
S. cerevisiae deletion strains, locus YOR265W, strain rbl2, hits give low values
  normalized growth: 0.945
S. cerevisiae deletion strains, locus YOR270C, strain vph1, hits give low values
  normalized growth: 0.674 (active)
S. cerevisiae deletion strains, locus YOR290C, strain snf2, hits give low values
  normalized growth: 0.908
S. cerevisiae deletion strains, locus YOR316C, strain cot1, hits give low values
  normalized growth: 0.993
S. cerevisiae deletion strains, locus YPL051W, strain arl3, hits give low values
  normalized growth: 0.715 (active)
S. cerevisiae deletion strains, locus YPL055C, strain LGE1, hits give low values
  normalized growth: 0.947
S. cerevisiae deletion strains, locus YPL078C, strain atp4, hits give low values
  normalized growth: 0.838 (active)
S. cerevisiae deletion strains, locus YPL106C, strain sse1, hits give low values
  normalized growth: 1.1
S. cerevisiae deletion strains, locus YPL240C, strain hsp82, hits give low values
  normalized growth: 0.951
S. cerevisiae deletion strains, locus YPL241C, strain CIN2, hits give low values
  normalized growth: 0.999
S. cerevisiae deletion strains, locus YPL256C, strain CLN2, hits give low values
  normalized growth: 0.92
S. cerevisiae deletion strains, locus YPR119W, strain clb2, hits give low values
  normalized growth: 0.997
S. cerevisiae deletion strains, locus YPR141C, strain kar3, hits give low values
  normalized growth: 0.999
S. cerevisiae deletion strains, locus YPR163C, strain tif3, hits give low values
  normalized growth: 1.01
S. cerevisiae deletion strains, locus YPR167C, strain met16, hits give low values
  normalized growth: 0.99
S. cerevisiae deletion strains, strain wtn01, hits give low values
  normalized growth: 0.96
S. cerevisiae strains, strain wild type, hits give low values
  normalized growth: 0.998
